The values that follow come from PubChem BioAssay (NCI).

About 83,000 compounds went through this panel and 20% of them were active in at least one assay; those are over-represented in the sample as a whole.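 Compound tested at a single concentration for 48 hours in 96-well plates; a percent growth value below 10 was scored as active.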 A number with no mark means an inactive call. The source made the active and inactive calls.

The subject of this assay is NCI/ADR-RES ovarian. Nature of the assay: NCI-60 one-dose screen, 48 h (100 = growth as untreated, 0 = no growth, -100 = all killed). To be noted: 10 µM unless noted. As for the experimental part: Growth inhibition of the NCI/ADR-RES human […] tumor cell line is measured as a screen for anti-cancer activity. Cells are grown in 96 well plates and exposed to the test compound for 48 hours. Compounds are tested at a single concentration, which is 10^-5 M for most compounds. The reported endpoint is percent growth (GI% or GIPRCNT), where numbers from 0 - 100% represent growth inhibition, and numbers from -100% - 0 represent cell death. For example, a value of 40 represents 60% growth inhibition. A value of 0 means no net growth occurred over the course of the experiment. A value of -40 indicates 40% of cells at the beginning of the experiment died by the end of the experiment. A value of -100 means all cells are dead at the end of the experiment.
NCI-60 Human Tumor Cell Lines Screen was performed using the standard one-dose NCI protocol, which is described in more detail at https://dtp.cancer.gov/discovery_development/nci-60/default.htm.
Compounds with GIPRCNT values below 10 were considered active. Activity score was based on GIPRCNT using the following formula: […]
Score is 0 for GIPRCNT values of 100 or above, 50 for GIPRCNT values of 0, and 100 for GIPRCNT values of -100.
With `CCN1C(=O)N(CC)C2Nn3c(s/c(=C\c4ccc(Cl)cc4Cl)c3=O)=NC21` (stereo not given), the growth was 14.7%.
As for `COc1ccc2c(c1)C(=O)/C(=C/c1ccc(OCC(=O)Nc3nccs3)cc1)O2`, the growth was 56.9%.
For the molecule `COc1nc(N(C)O)nc(N(C)O)n1`, the growth was 14.9%.
With `C=CCSc1nc2ccccc2cc1/C=N/O` the figure was 97.2%; with `CCc1ccccc1NC(=O)/C(C#N)=C/c1ccc(OC)cc1`, 97.8%; with `O=C1/C(=C/c2ccc(Br)cc2)C=C(c2ccccc2)N1CCc1ccccc1`, 27.8%.
As for `NC(=O)c1ccc[n+]([C@@H]2O[C@H](COP(=O)([O-])OP(=O)(O)OC[C@H]3O[C@@H](n4cnc5c(N)ncnc54)[C@H](O)[C@@H]3O)[C@@H](O)[C@H]2O)c1`, the growth is 99.2%.
Take `c1ccc(-c2nc([P+](c3ccccc3)(c3ccccc3)c3ccccc3)c(N3CCOCC3)o2)cc1`: the growth was 92.8%.
On to `Cc1c(Cl)cc(-n2c(=O)c3ccccc3c3ccccc3c2=O)cc1Cl`, for which the growth is 102%.
`COc1ccc(-c2nc3ccc4[nH]ncc4c3c3c2CCCC3)cc1B(O)O`: the growth was 71.2%.
With `CC(=O)c1nc(Nc2ccc(C)cc2)sc1C`, the growth was 99.4%.
Consider `CCOC(=O)c1ccc(N2NC(=O)/C(=C/c3ccc([N+](=O)[O-])o3)C2=O)cc1`, for which the growth was 111%.
With `COc1ccc(C2=NN(C(=O)c3cc(OC)c(OC)c(OC)c3)C(c3ccc(Cl)cc3)C2)cc1OC` (stereo not given) the figure was -36.3% (active); with `CC1=C(SCCC(=O)OC(C[Se]C2=C(C)C(=O)c3ccccc3C2=O)C(=O)NCCCCCC(=O)OCc2ccccc2)C(=O)c2ccccc2C1=O` (stereo not given), 21.1%; with `Cc1nn(-c2ccccc2)c2nc3c(c(-c4ccc(Cl)cc4)c12)CNC1(CCSCC1)N3`, 97.3%.
The figure for `COc1ccc(-c2nc3c(N)c(CO)c(C)nc3o2)cc1` is 89.7%; for `Cc1ccc2c(c1)Sc1c(ccc3ccccc13)N2` it is 57.3%; for `Cc1cc(C(=O)c2ccccc2)c(C)c2c1[nH]c1ccc(Cl)cc12` it is 7.25% (active).
Take `Cn1cc(-c2csc(-c3ccccc3)n2)c2cccnc21`: the growth is -27.8% [100 µM] (active).
With `COc1ccc(C(=O)Nn2c(NCC(=O)N3c4ccccc4Sc4ccccc43)nnc2-c2ccc(O)cc2)cc1`, the growth is 97.8%.
Consider `CCC1(C2CCCC2)NC(=O)NC1=O` (stereo not given), for which the growth was 109%.
On to `O=C(/C=C/c1c(Cl)nc2sccn12)c1ccc(F)c(F)c1`, for which the growth was 85.6%.
For the molecule `COc1cccc(-c2nn(-c3ccccc3)cc2-c2ccnc(NCCCNC(=O)Nc3ccc(Cl)c(Cl)c3)c2)c1`, the growth is -20.3% (active).
As to `N#C/C(=C\c1ccc2c(c1)OCO2)n1nnc2cc(F)c(F)cc21`, the growth was 27.4%.
For `CCCCCCCCCOc1c(OC)cc(C2CC(=O)Nc3c2c(C)nn3-c2nc3ccccc3[nH]2)cc1OC` (stereo not given), the growth is -1.8% (active).
As for `Cc1c(C)c2c(c(C)c1OCC(=O)O)CC[C@@](C)(CCC[C@@H](C)CCC[C@@H](C)CCCC(C)C)O2`, the growth is -28.2% [50 µM] (active).
In the case of `COC(=O)c1c2c(c[n+]([O-])c1C)C(=O)C=CC2=O`, the growth is 97.1%.
The figure for `COc1ccc(-c2nc(SCC(=O)Nc3nc(-c4ccccc4)cs3)[nH]c(=O)c2C#N)cc1` is 95.5%; for `O=C(CC(SCc1ccccc1)c1ccccc1)c1ccccc1` (stereo not given) it is 93.5%.
With `COc1ccc(C2c3ccc4ccccc4c3Oc3nc(C)[nH]c(=O)c32)cc1` (stereo not given) the figure was 93.9%; with `COc1cccc(Nc2nccc(Nc3ccc4[nH]ncc4c3)n2)c1`, -11.4% (active); with `OC(COc1ccccc1Cl)COc1ccccc1Cl`, 95.9%.
In the case of `N/C(=N/N=C/c1ccccc1)N/N=C\c1ccccc1`, the growth is 10.7%.
With `COC(=O)[C@]12CC[C@@H](C)[C@H](C)[C@@H]1C1=CC[C@@H]3[C@@]4(C)C(C=O)=C[C@@](C)(COC(C)=O)C4=CC[C@@]3(C)[C@]1(C)CC2`, the growth was 12.5%.
With `COc1cccc(-c2nn(-c3ccccc3)cc2-c2ccnc(NCCNC(=O)Nc3ccc(Cl)c(Cl)c3)c2)c1`, the growth was -22.2% (active).
On to `O=C(CSc1nccc(Nc2ccc(S(=O)(=O)Nc3nccs3)cc2)n1)c1ccc(F)cc1`, for which the growth was 101%.
For `CN(C)CC1=NC2SC=C(c3ccccc3)C2C(=O)N1CC#N` (stereo not given), the growth is 98.1%.
For `CS(=O)(=O)c1ccc(Nc2nc(N[C@H]3CCCC[C@H]3N)nc3cc[nH]c(=O)c23)cc1`, the growth was 102%.
The figure for `O=C(N/N=C/c1ccncc1)c1ccc(C(F)(F)F)nc1Nc1cccc(C(F)(F)F)c1` is -10.7% (active); for `O=[N+]([O-])c1ccc(Sc2cccc[n+]2[O-])c2nonc12` it is 84.8%.
